Rows were chosen to be rich in hits. Some 1.2% of all compounds tested hit in one or more screens of this group.
PriA SSB inh = K. pneumoniae PriA-SSBct interaction inhibition | AlphaScreen SSBct-PriA binding, biotinylated peptide | inhibition, % at 33 µM | hit rate 0.6% among 430,000 | AID 1272365; in the data active = inhibition mostly above about 37%, no sharp cut-off; inactive = mostly below about 20%;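 also: plate controls were negative control peptide for no effect and reference peptide for full effect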
SARS 3CLpro inh-1 = SARS-CoV 3CLpro protease inhibition; P0C6X7; AID 1706; hit rate 0.14% among 290,000; recombinant SARS-CoV 3CLpro, quenched FRET peptide cleavage; inhibition, % at 6 µM; in the data active = inhibition above about 12%
PrP 5UTR inh = inhibition of PrP 5' UTR reporter expression | cell-based PrP 5' UTR mRNA reporter, plate reader | inhibition, % (test concentration not listed) | hit rate 0.35% among 340,000 | AID 488862; in the data active = inhibition above about 52%; also: 0 = median of the neutral control wells
PrPC TRFRET = cell surface PrPC inhibition, primary TR-FRET screen. P04156. TR-FRET read-out. inhibition, % at 13.8 µM. hit rate 0.43% among 370,000; in the data active = inhibition above about 24%; also: 0% = median of the test wells and 100% = reference compound wells
BJeLR lethal = kills HRASV12-expressing BJeLR cells; BJeLR (HRASV12) viability, CellTiter-Glo ATP luminescence, 48 h; inhibition, % (concentration not given with the values); hit rate 0.17% among 300,000; in the data active = inhibition above about 50%
SARS 3CLpro inh-2 = confirmation of SARS coronavirus 3C-like protease inhibitors; shares compounds with SARS 3CLpro inh-1; QFRET protease activity assay, 3CLpro; inhibition, % at 6 µM; hit rate 36% among 380; in the data active = inhibition above about 13%
PrP UTR cherry = prion 5' UTR mRNA inhibition, cherry-pick retest. hit rate 48% among 1,100. AID 504592. inhibition, % at 2.5 µM. shares compounds with PrP 5UTR inh. cell-based prion protein 5' UTR reporter, plate reader; in the data active = inhibition above about 54%
* hit, by the source's call; nt = no result shown.

SMILES | PriA SSB inh | SARS 3CLpro inh-1 | PrP 5UTR inh | PrPC TRFRET | BJeLR lethal | SARS 3CLpro inh-2 | others
COc1ccc(-c2csc(NC(=O)c3ccc(S(=O)(=O)N4CCCCC4C)cc3)n2)cc1C (stereo not given) | -15 | nt | nt | nt | nt | nt
Cn1ncc(Cl)c1C(=O)Nc1ccc2c(c1)OCO2 | -17 | 13* | -25 | 2 | -1 | 0
CCCc1c(C(=O)N/N=C/c2c(OC)ccc3ccccc23)nnn1-c1nonc1N | nt | 14* | 7 | 5 | 5 | 0
CCc1c(C)sc(NC(=O)Cc2ccccc2OC)c1C(=O)N1CCOCC1 | 0 | 13* | -16 | 4 | 7 | 0
CCOC(=O)c1cc(-c2ccccc2)sc1N | -9 | 59* | -68 | -2 | 2 | 33*
O=C(c1cn(CC(O)c2ccccc2F)nn1)N1CCN(C(=O)c2ccco2)CC1 (stereo not given) | 1 | nt | nt | nt | nt | nt
O=C(O)c1cccc(NS(=O)(=O)c2ccc(C3CCCCC3)cc2)c1 | -7 | 12* | -4 | nt | 3 | 2
O=Cc1c(C(=O)O)n(CC(=O)O)c2ccccc12 | -19 | 13* | -15 | -1 | 10 | -1
COC(=O)[C@@H]1C[C@@H]2CC[C@@H](O)C[C@@H]2N1Cc1ccc(C(F)(F)F)cc1 | -1 | nt | -12 | -3 | 6 | nt
CNc1oc(-c2ccc(Cl)cc2)nc1P(=O)(c1ccccc1)c1ccccc1 | -17 | 13* | -8 | 5 | -6 | -1
O=C(N/N=C\C=C\c1ccccc1)c1cc(-c2cccc3ccccc23)n[nH]1 | 18 | nt | nt | nt | nt | nt
COC(=O)c1[nH]c2ccc(F)cc2c1NS(=O)(=O)c1ccc(OC)cc1 | -3 | 0 | -22 | 7 | 32 | nt
Clc1ccc(-c2[nH]ncc2N=Nc2ccccc2)cc1 | -13 | 6 | -23 | -4 | -3 | nt
O=C(Nc1ccc(NC(=S)NC(=O)c2ccccc2Cl)cc1)c1cccc(Cl)c1 | 5 | 16* | -17 | 3 | 11 | 4
O=C1C=C(Nc2cccc3cccnc23)c2ccccc2C1=O | 8 | 1 | 64* | -18 | 45 | nt | PrP UTR cherry=-36
O=c1[nH]nc(C2CC2)c2cnn(-c3ccc(F)cc3)c12 | -5 | nt | nt | nt | nt | nt
Cc1c(NC(=O)Cn2nc(-c3ccc4c(c3)OCO4)ccc2=O)c(=O)n(-c2ccccc2)n1C | -9 | nt | nt | nt | nt | nt
Cc1ccc(CNC(=O)C(=O)NCC2CCN(C3CCCC3)CC2)cc1 | -9 | nt | nt | nt | nt | nt
COc1cc(NC(=O)C2Cc3ccccc3CN2S(C)(=O)=O)cc(OC)c1 (stereo not given) | -9 | 1 | 5 | -2 | -1 | nt
CCC(C)NC(=O)Cc1csc(NC(=O)OC)n1 (stereo not given) | -16 | nt | nt | nt | nt | nt
Cc1ccc(C(=O)CSc2nnc(CNc3ccc(C)cc3C)n2Cc2ccco2)cc1 | 30 | 13* | -11 | 0 | -2 | 5
Cc1ccc2[nH]c(=O)c(CN(CCc3ccccc3)Cc3nnnn3CC3CCCO3)cc2c1 (stereo not given) | 5 | 57* | 1 | -8 | -13 | 4
CC(C)NC(=O)CN1CCN(c2ncccn2)CC1 | -15 | 12* | -26 | -1 | -7 | 1
COc1cccc(/C=N/NC(=O)c2nnn(-c3nonc3N)c2CN(C)c2ccccc2)c1 | nt | 12* | -7 | 4 | 4 | 0
CN(CCc1ccccc1)C(=O)c1cccc(NC(=O)Cc2cccc(NC(=O)C3CCCN(C(=O)C4CC4)C3)c2)c1 (stereo not given) | 3 | nt | 53* | 1 | nt | nt | PrP UTR cherry=-59
SMILES | PriA SSB inh | SARS 3CLpro inh-1 | PrP 5UTR inh | PrPC TRFRET | BJeLR lethal | SARS 3CLpro inh-2 | others
CNc1ccc(Br)cc(C(=O)/C=C/c2ccc3c(c2)OCO3)c1=O | 6 | 13* | -15 | -6 | 0 | 2
COc1ccc2cc(C(=O)Nc3ccc4c(c3)N(C(=O)c3ccco3)CC4)[nH]c2c1 | -2 | nt | nt | nt | nt | nt
COc1ccc2[nH]c(=O)c(CN(CCc3ccccc3)Cc3nnnn3CC3CCCO3)cc2c1 (stereo not given) | -7 | -2 | -1 | -4 | 1 | nt
COC(C)(CNC(=O)C(=O)Nc1cccnc1)c1cccc(Cl)c1 (stereo not given) | -19 | nt | nt | nt | nt | nt
Cc1cn([C@H]2C[C@H](O)[C@@H](CCC(=O)NCCc3c[nH]c4ccccc34)O2)c(=O)[nH]c1=O | -11 | nt | 59* | 2 | nt | nt | PrP UTR cherry=-54
COC(=O)c1ccc(S(=O)(=O)Nc2ccc(CC(=O)NC3CC3)cc2)cc1 | 0 | nt | nt | nt | nt | nt
COc1ccccc1-c1nnc(SCC(=O)NC2CCCCC2)o1 | -3 | -8 | 76* | 3 | -8 | nt | PrP UTR cherry=-4
COc1cc(C(=O)N2CCN(Cc3nc(C)cs3)CC2)cc(OC)c1OC | -8 | nt | nt | nt | nt | nt

High-throughput results (PubChem BioAssay)
